Results reported in PubChem BioAssay (NCI).
The panel holds about 79,000 compounds, 15% with a hit somewhere; the sample as a whole holds those more often. Calls of active or inactive are those of the source. No stated cut-off is given here; in the data, active means growth inhibition above about 70%; inactive means the rest.

Legend:
[1] = NCI Yeast Anticancer Drug Screen. Data for the rad52 strain (AID 147);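 further: 0% = growth of vehicle-treated control cultures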; conditions: S. cerevisiae rad52 mutant growth inhibition, stronger effect = higher value
In short: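 Read-out: growth inhibition versus vehicle-treated controls. Cells were a DNA repair-deficient yeast strain treated with compounds.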

[2] = NCI Yeast Anticancer Drug Screen. Data for the wt1 strain (AID 149);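 further: 0% = growth of vehicle-treated wt1 cultures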; conditions: S. cerevisiae wt1 strain (SPY 50644) growth inhibition, stronger effect = higher value
In short: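 Readout: yeast growth inhibition, normalised to vehicle controls, in the wt1 strain exposed to test compounds.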

[3] = NCI Yeast Anticancer Drug Screen. Data for the rad50EPP+ strain (AID 151);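 further: 0% = growth of vehicle-treated control cultures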; conditions: S. cerevisiae rad50 mutant strain, stronger effect = higher value
In short: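 Growth inhibition read against vehicle controls in rad50EPP+ yeast, a strain altered in DNA damage repair, after compound exposure.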

[4] = NCI Yeast Anticancer Drug Screen. Data for the mgt1 strain (AID 153); conditions: S. cerevisiae mgt1 mutant growth inhibition, stronger effect = higher value
In short: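 mgt1 yeast grown with test compound; read-out is growth inhibition versus vehicle-treated cultures.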

[5] = NCI Yeast Anticancer Drug Screen. Data for the rad50 strain (AID 155);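 further: 0% = growth of vehicle-only cultures of the same strain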; conditions: S. cerevisiae rad50 strain growth inhibition, stronger effect = higher value
In short: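 Compounds were tested on a yeast strain with an engineered DNA damage repair alteration; the reported value is growth inhibition normalised to vehicle treatment.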

[6] = NCI Yeast Anticancer Drug Screen. Data for the mec2-1 strain (AID 157); conditions: S. cerevisiae mec2-1 strain, stronger effect = higher value
In short: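 Yeast mec2-1 mutant treated with compound. Readout: growth inhibition vs vehicle controls.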

[7] = NCI Yeast Anticancer Drug Screen. Data for the rad14 strain (AID 159);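 further: 0% = growth of vehicle-treated control cultures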; conditions: S. cerevisiae rad14 strain growth inhibition, stronger effect = higher value
In short: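 Compound-treated yeast with a defined DNA-repair lesion; growth inhibition normalised to vehicle-treated cultures.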

[8] = NCI Yeast Anticancer Drug Screen. Data for the sgs1 mgt1 strain (AID 161);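 further: 0% = growth of cultures given vehicle only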; conditions: S. cerevisiae sgs1 mgt1 strain, stronger effect = higher value
In short: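 Mutant yeast exposed to compound; growth scored against vehicle-only wells.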

[9] = NCI Yeast Anticancer Drug Screen. Data for the CLN2oe strain (AID 163);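 further: 0% = growth of vehicle-only control cultures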; conditions: S. cerevisiae CLN2oe strain, stronger effect = higher value
In short: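 Read-out: yeast growth inhibition, expressed relative to vehicle-only controls. The strain bears an engineered cell-cycle alteration.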

[10] = NCI Yeast Anticancer Drug Screen. Data for the cln2 rad14 strain (AID 165);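 further: 0% = growth equal to vehicle treated cultures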; conditions: S. cerevisiae cln2 rad14 strain, stronger effect = higher value
In short: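 cln2 rad14 yeast strain; compound exposure; growth inhibition read vs vehicle controls.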

[11] = NCI Yeast Anticancer Drug Screen. Data for the bub3 strain (AID 167); conditions: S. cerevisiae bub3 mutant strain, stronger effect = higher value
In short: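 Growth of a checkpoint-deficient yeast mutant is measured after compound exposure. Values represent inhibition relative to vehicle.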

[12] = NCI Yeast Anticancer Drug Screen. Data for the wt2 strain (AID 169);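 further: 0% = growth of vehicle-treated yeast cultures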; conditions: S. cerevisiae wt2 strain growth inhibition, stronger effect = higher value
In short: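 Read-out: growth inhibition versus vehicle-treated control cultures after compound exposure of the yeast strain.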

[13] = NCI Yeast Anticancer Drug Screen. Data for the mlh1 strain (AID 171);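 further: 0% = growth of vehicle-treated control cultures of the same strain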; conditions: S. cerevisiae mlh1 strain growth inhibition, stronger effect = higher value
In short: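 Read-out: growth inhibition versus vehicle controls. Strain: engineered yeast with a defined DNA repair or cell cycle defect, compound-treated.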

[14] = NCI Yeast Anticancer Drug Screen. Data for the sgs1 strain (AID 173);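 further: 0% = growth of vehicle-only control cultures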; conditions: S. cerevisiae sgs1 mutant, stronger effect = higher value
In short: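 Read-out: yeast growth inhibition relative to vehicle controls, following compound exposure of a strain with a defined DNA repair/cell cycle alteration.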

[15] = NCI Yeast Anticancer Drug Screen. Data for the mlh1 rad18 strain (AID 175); conditions: S. cerevisiae mlh1 rad18 strain growth inhibition, stronger effect = higher value
In short: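 Yeast w/ defined DNA-repair lesions; compound exposure; growth vs vehicle controls → % inhibition.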

[16] = NCI Yeast Anticancer Drug Screen. Data for the rad18 strain (AID 177); conditions: S. cerevisiae rad18 mutant growth inhibition, stronger effect = higher value
In short: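 Readout: growth inhibition vs vehicle controls. Cells: genetically altered yeast strain, DNA repair defect.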

[17] = at 5.0 µM (retest, dose inferred, filed as 0.5)
[18] = at 50.0 µM (retest, dose inferred, filed as 5.0)

Measured: growth inhibition

C/C1=C/C2OC(=O)C3(C)C2C(CC2(C)OC1=CC2=O)OC3(O)C(C)C (stereo not drawn)
inactive: [1]; at 1.2 µM -27% | [1]; at 3.7 µM -33% | [1]; at 11.0 µM -32% | [1]; at 33.0 µM -60% | [1]; at 100.0 µM -39% | [2]; at 1.2 µM -23% | [2]; at 3.7 µM -29% | [2]; at 11.0 µM -42% | [2]; at 33.0 µM -16% | [2]; at 100.0 µM -33% | [3]; at 1.2 µM -9% | [3]; at 3.7 µM -1% | [3]; at 11.0 µM 32% | [4]; at 1.2 µM -21% | [4]; at 3.7 µM -18% | [4]; at 11.0 µM 8% | [4]; at 33.0 µM 68% | [5]; at 1.2 µM -25% | [5]; at 3.7 µM -29% | [5]; [17] 16% | [5]; at 11.0 µM -38% | [5]; at 33.0 µM -57% | [5]; [18] 21% | [5]; at 50.0 µM 6.75% | [5]; at 100.0 µM -47% | [6]; at 1.2 µM -16% | [6]; at 3.7 µM -27% | [6]; [17] 18% | [6]; at 11.0 µM -27% | [6]; at 33.0 µM -18% | [6]; [18] 24% | [6]; at 50.0 µM -27.4% | [6]; at 100.0 µM -24% | [7]; at 1.2 µM -27% | [7]; at 3.7 µM -20% | [7]; at 11.0 µM -34% | [7]; at 33.0 µM -39% | [7]; at 100.0 µM -16% | [8]; [17] 21% | [9]; at 1.2 µM 4% | [9]; at 3.7 µM 22% | [9]; at 11.0 µM 13% | [9]; at 33.0 µM 0% | [9]; at 100.0 µM 10% | [10]; [17] 27% | [10]; [18] 29% | [10]; at 50.0 µM 7.4% | [11]; at 1.2 µM -8% | [11]; at 3.7 µM -19% | [11]; [17] 22% | [11]; at 11.0 µM -20% | [11]; at 33.0 µM -35% | [11]; [18] 16% | [11]; at 50.0 µM -16.7% | [11]; at 100.0 µM -28% | [12]; at 1.2 µM 8% | [12]; at 3.7 µM 21% | [12]; at 11.0 µM 27% | [13]; at 1.2 µM 21% | [13]; at 3.7 µM 5% | [13]; at 11.0 µM 31% | [13]; at 33.0 µM 60% | [14]; at 1.2 µM 5% | [14]; at 3.7 µM -1% | [14]; at 11.0 µM 26% | [15]; [17] 24% | [15]; [18] 32% | [15]; at 50.0 µM -6.1% | [16]; at 1.2 µM -6% | [16]; at 3.7 µM -33% | [16]; at 11.0 µM -38% | [16]; at 33.0 µM -44% | [16]; at 100.0 µM -37%
active: [3]; at 33.0 µM 72% | [3]; at 100.0 µM 91% | [4]; at 100.0 µM 93% | [8]; [18] 87% | [8]; at 50.0 µM 82.4% | [12]; at 33.0 µM 79% | [12]; at 100.0 µM 91% | [13]; at 100.0 µM 90% | [14]; at 33.0 µM 72% | [14]; at 100.0 µM 92%
